Molecules are shown by their SMILES. Inconclusive results are not listed. The source made the active and inactive calls. Rule for the calls: active = hit-call score of the fitted dose curve at least 0.9, where 1 is the maximum; inconclusive = response in the unintended direction; inactive = score below 0.9.

In the experiment the test system is DIO1 (gene 1733). The experiment is described as follows: CCTE_GLTED_hDIO1: CCTE's human Deiodinase 1 (DIO1) Inhibition Assay, Great Lakes Toxicology and Ecology Division (GLTED) Lab (AID 2283987).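 Note: isolated human DIO1 enzyme in a cell-free setup rather than cells; enzyme activity read as free iodide liberated from substrate via Sandell-Kolthoff colorimetry.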 Put shortly: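 Inhibition of human deiodinase 1 is scored as reduced iodide liberation after a 3 h enzyme–chemical incubation, detected colorimetrically by the Sandell-Kolthoff reaction against DMSO controls.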
In general, AC50 refers to the concentration giving half of the maximal activity seen. With `CCCCCCCc1ccc(O)cc1`, the AC50 is 77 µM (active).

As to `C=CC(=O)OCC(F)(F)C(F)F`, the AC50 was 19.8 µM (active).

For `O=c1ssc(Cl)c1Cl`, the AC50 was 0.149 µM (active).

Regarding `COC(=O)C(F)(F)C(F)(F)OC(F)(C(F)(F)F)C(F)(F)OC(F)=C(F)F` (centres undefined), the AC50 is 0.494 µM (active).

The values are drawn from PubChem BioAssay (EPA / NIEHS).
